This is an account of results in PubChem BioAssay (NCI).

Structures are written as SMILES. About 79,000 compounds went through this panel and 15% of them were active in at least one assay; those are over-represented in the sample as a whole. A number with no mark means an inactive call. Active and inactive are the calls of the source. No stated cut-off is given here; in the data, active means growth inhibition above about 70%; inactive means the rest.

Test [1] is described as follows: NCI Yeast Anticancer Drug Screen. Data for the rad50 strain (AID 155).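 Further: 0% = growth of vehicle-only cultures of the same strain.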 As to conditions: S. cerevisiae rad50 strain growth inhibition, hits give high values. In a few lines:
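DNA repair mutant yeast, compound exposure, growth read-out; inhibition is taken relative to vehicle.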

Test [2] in a line: NCI Yeast Anticancer Drug Screen. Data for the mec2-1 strain (AID 157). Particulars: S. cerevisiae mec2-1 strain, hits give high values. In outline: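 Cells of the genetically defined mec2-1 yeast strain are incubated with test compound. Inhibition of growth is calculated against vehicle-treated controls.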
Test [3] can be described thus: NCI Yeast Anticancer Drug Screen. Data for the sgs1 mgt1 strain (AID 161).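 Further: 0% = growth of cultures given vehicle only.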 As to conditions: S. cerevisiae sgs1 mgt1 strain, hits give high values. In outline:
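Mutant yeast exposed to compound; growth scored against vehicle-only wells.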

Test [4] can be described thus: NCI Yeast Anticancer Drug Screen. Data for the cln2 rad14 strain (AID 165).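 Further: 0% = growth equal to vehicle treated cultures.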 As to conditions: S. cerevisiae cln2 rad14 strain, hits give high values. In outline:
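The screen exposed genetically defined yeast (cln2 rad14) to test compounds and scored growth inhibition relative to vehicle-treated controls.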

Test [5] can be described thus: NCI Yeast Anticancer Drug Screen. Data for the bub3 strain (AID 167). Particulars: S. cerevisiae bub3 mutant strain, hits give high values. In a few lines: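 In this screen, a yeast mutant lacking normal mitotic checkpoint function is challenged with compound. Relative growth versus vehicle gives the inhibition value.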
A short description of test [6]: NCI Yeast Anticancer Drug Screen. Data for the mlh1 rad18 strain (AID 175). Particulars: S. cerevisiae mlh1 rad18 strain growth inhibition, hits give high values. In outline: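 Compound-treated yeast growth, normalised to vehicle controls. Strain bears defined DNA repair mutations.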
The mark [7] stands for this setting: at 5.0 µM (retest, dose inferred, filed as 0.5).
The mark [8] stands for this setting: at 50.0 µM (retest, dose inferred, filed as 5.0).

Turning to `CCc1cc(C)cc2[n+]1CC=C2`, the growth inhibition in test [1] (setting [7]) is -8%; in test [1] (setting [8]), 83% (active); in test [1] (at 50.0 µM) it was 98% (active); in test [2] (setting [7]) it was -5%; in test [2] (setting [8]), 95% (active); in test [2] (at 50.0 µM), 96.4% (active). In addition, the growth inhibition is -5% in test [3] (setting [7]); 98% (active) in test [3] (setting [8]); 98.3% (active) in test [3] (at 50.0 µM); -1% in test [4] (setting [7]); 92% (active) in test [4] (setting [8]); 98.1% (active) in test [4] (at 50.0 µM). In addition, the growth inhibition was -2% in test [5] (setting [7]); 87% (active) in test [5] (setting [8]); 98% (active) in test [5] (at 50.0 µM); -6% in test [6] (setting [7]); 93% (active) in test [6] (setting [8]); 97.8% (active) in test [6] (at 50.0 µM).
For `C1CCC(NCC2CCCO2)CC1` (stereo not given), the growth inhibition is -12% in test [1] (setting [7]); 1% in test [1] (setting [8]); 77.5% (active) in test [1] (at 50.0 µM); -10% in test [2] (setting [7]); -21% in test [2] (setting [8]); 71% (active) in test [2] (at 50.0 µM). Besides, the growth inhibition was -1% in test [3] (setting [7]); -9% in test [3] (setting [8]); 79.5% (active) in test [3] (at 50.0 µM); 25% in test [4] (setting [7]); 30% in test [4] (setting [8]); 76.3% (active) in test [4] (at 50.0 µM). In addition, the growth inhibition in test [5] (setting [7]) was -2%; in test [5] (setting [8]), 17%; in test [5] (at 50.0 µM), 77.8% (active); in test [6] (setting [7]), -4%; in test [6] (setting [8]) it was -31%; in test [6] (at 50.0 µM), 58.3%.
On to `O=C(O)c1ccccc1.[Zn+2]`, for which the growth inhibition in test [1] (setting [7]) was 1%; in test [1] (setting [8]), -5%; in test [1] (at 50.0 µM), 19.4%; in test [2] (setting [7]) it was 3%; in test [2] (setting [8]), -10%; in test [2] (at 50.0 µM), 8.6%. Moreover, the growth inhibition in test [3] (setting [7]) was 4%; in test [3] (setting [8]), 9%; in test [3] (at 50.0 µM), 15.5%; in test [4] (setting [7]), -3%; in test [4] (setting [8]) it was -21%; in test [4] (at 50.0 µM) it was -74.6%. In addition, the growth inhibition in test [5] (setting [7]) is -8%; in test [5] (setting [8]), -1%; in test [5] (at 50.0 µM), 45.6%; in test [6] (setting [7]) it was 6%; in test [6] (setting [8]), 10%; in test [6] (at 50.0 µM), 1.9%.
Take `COC(=O)C1=C(C(=O)OC)C2(OC(C)=O)c3ccccc3-c3ccccc3C12` (stereo not given): the growth inhibition was 72% (active) in test [1] (setting [7]); 98% (active) in test [1] (setting [8]); 90.2% (active) in test [1] (at 50.0 µM); 92% (active) in test [2] (setting [7]); 99% (active) in test [2] (setting [8]); 93.5% (active) in test [2] (at 50.0 µM). In addition, the growth inhibition was 43% in test [3] (setting [7]); 98% (active) in test [3] (setting [8]); 91.6% (active) in test [3] (at 50.0 µM); 86% (active) in test [4] (setting [7]); 99% (active) in test [4] (setting [8]); 89.6% (active) in test [4] (at 50.0 µM). Also, the growth inhibition is 92% (active) in test [5] (setting [7]); 98% (active) in test [5] (setting [8]); 90.2% (active) in test [5] (at 50.0 µM); 73% (active) in test [6] (setting [7]); 99% (active) in test [6] (setting [8]); 91.2% (active) in test [6] (at 50.0 µM).
As for `c1ccc(C[As](c2ccccc2)c2ccccc2)cc1`, the growth inhibition in test [1] (setting [7]) was 99% (active); in test [1] (setting [8]) it was 3%; in test [1] (at 50.0 µM), 99.2% (active); in test [2] (setting [7]), 99% (active); in test [2] (setting [8]), 15%; in test [2] (at 50.0 µM) it was 99.5% (active). Further, the growth inhibition in test [3] (setting [7]) is 99% (active); in test [3] (setting [8]) it was 36%; in test [3] (at 50.0 µM) it was 99.5% (active); in test [4] (setting [7]), 98% (active); in test [4] (setting [8]), -98%; in test [4] (at 50.0 µM) it was 99.2% (active). Further, the growth inhibition in test [5] (setting [7]) is 99% (active); in test [5] (setting [8]), 22%; in test [5] (at 50.0 µM), 99.4% (active); in test [6] (setting [7]), 99% (active); in test [6] (setting [8]) it was 23%; in test [6] (at 50.0 µM) it was 99.2% (active).
In the case of `C=NCC#N`, the growth inhibition in test [1] (setting [7]) is 8%; in test [1] (setting [8]), 8%; in test [1] (at 50.0 µM) it was -12.9%; in test [2] (setting [7]), -1%; in test [2] (setting [8]), 2%; in test [2] (at 50.0 µM), -1.3%. Also, the growth inhibition was 4% in test [3] (setting [7]); 8% in test [3] (setting [8]); 25% in test [3] (at 50.0 µM); 11% in test [4] (setting [7]); 6% in test [4] (setting [8]); 67.3% in test [4] (at 50.0 µM). Also, the growth inhibition in test [5] (setting [7]) is 4%; in test [5] (setting [8]), -2%; in test [5] (at 50.0 µM), 5.25%; in test [6] (setting [7]), 3%; in test [6] (setting [8]), 3%; in test [6] (at 50.0 µM), 26.9%.
In the case of `NC(=O)c1cc([N+](=O)[O-])c(Cl)c([N+](=O)[O-])c1Cl`, the growth inhibition was 34% in test [1] (setting [7]); 65% in test [1] (setting [8]); 88.9% (active) in test [1] (at 50.0 µM); 41% in test [2] (setting [7]); 78% (active) in test [2] (setting [8]); 86.7% (active) in test [2] (at 50.0 µM). In addition, the growth inhibition is 83% (active) in test [3] (setting [7]); 98% (active) in test [3] (setting [8]); 91.5% (active) in test [3] (at 50.0 µM); 91% (active) in test [4] (setting [7]); 100% (active) in test [4] (setting [8]); 90.3% (active) in test [4] (at 50.0 µM). Further, the growth inhibition in test [5] (setting [7]) is 66%; in test [5] (setting [8]), 97% (active); in test [5] (at 50.0 µM) it was 88.2% (active); in test [6] (setting [7]) it was 39%; in test [6] (setting [8]), 61%; in test [6] (at 50.0 µM) it was 88.3% (active).
Regarding `O=[N+]([O-])/C=C\c1ccc2c(c1)OCO2`, the growth inhibition is 99% (active) in test [1] (setting [7]); 100% (active) in test [1] (setting [8]); 99.3% (active) in test [1] (at 50.0 µM); 100% (active) in test [2] (setting [7]); 100% (active) in test [2] (setting [8]); 99.5% (active) in test [2] (at 50.0 µM). The growth inhibition is 99% (active) in test [3] (setting [7]); 99% (active) in test [3] (setting [8]); 99.5% (active) in test [3] (at 50.0 µM); 100% (active) in test [4] (setting [7]); 99% (active) in test [4] (setting [8]); 98.8% (active) in test [4] (at 50.0 µM). Also, the growth inhibition was 100% (active) in test [5] (setting [7]); 94% (active) in test [5] (setting [8]); 99% (active) in test [5] (at 50.0 µM); 100% (active) in test [6] (setting [7]); 100% (active) in test [6] (setting [8]); 99.5% (active) in test [6] (at 50.0 µM).
For `COc1cc2c(c3c[n+](C)c4c5cc6c(cc5ccc4c13)OCO6)OCO2`, the growth inhibition is 98% (active) in test [1] (setting [7]); 98% (active) in test [1] (setting [8]); 92.2% (active) in test [1] (at 50.0 µM); 99% (active) in test [2] (setting [7]); 99% (active) in test [2] (setting [8]); 94.8% (active) in test [2] (at 50.0 µM). For the same molecule, the growth inhibition in test [3] (setting [7]) is 99% (active); in test [3] (setting [8]) it was 98% (active); in test [3] (at 50.0 µM), 93.7% (active); in test [4] (setting [7]), 98% (active); in test [4] (setting [8]), 98% (active); in test [4] (at 50.0 µM), 92.2% (active). For the same molecule, the growth inhibition in test [5] (setting [7]) was 98% (active); in test [5] (setting [8]) it was 97% (active); in test [5] (at 50.0 µM), 93.1% (active); in test [6] (setting [7]), 99% (active); in test [6] (setting [8]), 98% (active); in test [6] (at 50.0 µM), 92.8% (active).
Regarding `O=[N+]([O-])c1ccc(SP(=S)(c2ccccc2)c2ccccc2)c([N+](=O)[O-])c1`, the growth inhibition in test [1] (setting [7]) is 7%; in test [1] (setting [8]), 97% (active); in test [1] (at 50.0 µM), 67.3%; in test [2] (setting [7]), 17%; in test [2] (setting [8]), 98% (active); in test [2] (at 50.0 µM), 48.3%. The growth inhibition in test [3] (setting [7]) is 30%; in test [3] (setting [8]), 98% (active); in test [3] (at 50.0 µM) it was 88.6% (active); in test [4] (setting [7]), 5%; in test [4] (setting [8]), 96% (active); in test [4] (at 50.0 µM), 83.2% (active). Moreover, the growth inhibition was 9% in test [5] (setting [7]); 98% (active) in test [5] (setting [8]); 48% in test [5] (at 50.0 µM); 28% in test [6] (setting [7]); 99% (active) in test [6] (setting [8]); 70.5% (active) in test [6] (at 50.0 µM).
